From PubChem BioAssay
The source made the active and inactive calls.

Assays:
[1] = small molecules captured by biotinylated probe aFSTL3 – biochemical, small-molecule microarray, fluorescence 635/667, stem cell growth factor project, primary screen (AID 1064); settings: higher = more signal;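 also: measures binding of the biotinylated anti-FSTL3 antibody to printed compounds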
[2] = binders from COS7 lysate, DM2A8 probe, primary screen, torsin A project, cell lysate, small-molecule microarray, fluorescence 635/667 (AID 1065); settings: higher = more signal, COS7 lysate expressing mutant human TOR1A
[3] = small molecules captured by biotinylated probe aFGF2 – biochemical, small-molecule microarray, fluorescence 635/667, stem cell growth factor project, primary screen (AID 1067); settings: higher = more signal;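 also: measures binding of biotinylated aFGF2 protein to printed compounds on slides; z-score merges feature fluorescence and signal-to-noise across triplicate slides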
[4] = small molecules captured by biotinylated probe aFGF10 – biochemical, small-molecule microarray, fluorescence 635/667, stem cell growth factor project, primary screen (AID 1071); settings: higher = more signal;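 also: score merges 667 nm spot intensity and signal to noise from triplicate slides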
[5] = biological target: Neurogenic locus notch homolog protein 2 (Homo sapiens) (UniProt Q04721); assay: small molecules binding Notch2 protein – biochemical, small-molecule microarray, 635 nm fluorescence, stem cell growth factors, primary screen (AID 1073); settings: higher = more signal
Sequence of Neurogenic locus notch homolog protein 2 (Homo sapiens) (Q04721 whole entry, looked up, canonical isoform): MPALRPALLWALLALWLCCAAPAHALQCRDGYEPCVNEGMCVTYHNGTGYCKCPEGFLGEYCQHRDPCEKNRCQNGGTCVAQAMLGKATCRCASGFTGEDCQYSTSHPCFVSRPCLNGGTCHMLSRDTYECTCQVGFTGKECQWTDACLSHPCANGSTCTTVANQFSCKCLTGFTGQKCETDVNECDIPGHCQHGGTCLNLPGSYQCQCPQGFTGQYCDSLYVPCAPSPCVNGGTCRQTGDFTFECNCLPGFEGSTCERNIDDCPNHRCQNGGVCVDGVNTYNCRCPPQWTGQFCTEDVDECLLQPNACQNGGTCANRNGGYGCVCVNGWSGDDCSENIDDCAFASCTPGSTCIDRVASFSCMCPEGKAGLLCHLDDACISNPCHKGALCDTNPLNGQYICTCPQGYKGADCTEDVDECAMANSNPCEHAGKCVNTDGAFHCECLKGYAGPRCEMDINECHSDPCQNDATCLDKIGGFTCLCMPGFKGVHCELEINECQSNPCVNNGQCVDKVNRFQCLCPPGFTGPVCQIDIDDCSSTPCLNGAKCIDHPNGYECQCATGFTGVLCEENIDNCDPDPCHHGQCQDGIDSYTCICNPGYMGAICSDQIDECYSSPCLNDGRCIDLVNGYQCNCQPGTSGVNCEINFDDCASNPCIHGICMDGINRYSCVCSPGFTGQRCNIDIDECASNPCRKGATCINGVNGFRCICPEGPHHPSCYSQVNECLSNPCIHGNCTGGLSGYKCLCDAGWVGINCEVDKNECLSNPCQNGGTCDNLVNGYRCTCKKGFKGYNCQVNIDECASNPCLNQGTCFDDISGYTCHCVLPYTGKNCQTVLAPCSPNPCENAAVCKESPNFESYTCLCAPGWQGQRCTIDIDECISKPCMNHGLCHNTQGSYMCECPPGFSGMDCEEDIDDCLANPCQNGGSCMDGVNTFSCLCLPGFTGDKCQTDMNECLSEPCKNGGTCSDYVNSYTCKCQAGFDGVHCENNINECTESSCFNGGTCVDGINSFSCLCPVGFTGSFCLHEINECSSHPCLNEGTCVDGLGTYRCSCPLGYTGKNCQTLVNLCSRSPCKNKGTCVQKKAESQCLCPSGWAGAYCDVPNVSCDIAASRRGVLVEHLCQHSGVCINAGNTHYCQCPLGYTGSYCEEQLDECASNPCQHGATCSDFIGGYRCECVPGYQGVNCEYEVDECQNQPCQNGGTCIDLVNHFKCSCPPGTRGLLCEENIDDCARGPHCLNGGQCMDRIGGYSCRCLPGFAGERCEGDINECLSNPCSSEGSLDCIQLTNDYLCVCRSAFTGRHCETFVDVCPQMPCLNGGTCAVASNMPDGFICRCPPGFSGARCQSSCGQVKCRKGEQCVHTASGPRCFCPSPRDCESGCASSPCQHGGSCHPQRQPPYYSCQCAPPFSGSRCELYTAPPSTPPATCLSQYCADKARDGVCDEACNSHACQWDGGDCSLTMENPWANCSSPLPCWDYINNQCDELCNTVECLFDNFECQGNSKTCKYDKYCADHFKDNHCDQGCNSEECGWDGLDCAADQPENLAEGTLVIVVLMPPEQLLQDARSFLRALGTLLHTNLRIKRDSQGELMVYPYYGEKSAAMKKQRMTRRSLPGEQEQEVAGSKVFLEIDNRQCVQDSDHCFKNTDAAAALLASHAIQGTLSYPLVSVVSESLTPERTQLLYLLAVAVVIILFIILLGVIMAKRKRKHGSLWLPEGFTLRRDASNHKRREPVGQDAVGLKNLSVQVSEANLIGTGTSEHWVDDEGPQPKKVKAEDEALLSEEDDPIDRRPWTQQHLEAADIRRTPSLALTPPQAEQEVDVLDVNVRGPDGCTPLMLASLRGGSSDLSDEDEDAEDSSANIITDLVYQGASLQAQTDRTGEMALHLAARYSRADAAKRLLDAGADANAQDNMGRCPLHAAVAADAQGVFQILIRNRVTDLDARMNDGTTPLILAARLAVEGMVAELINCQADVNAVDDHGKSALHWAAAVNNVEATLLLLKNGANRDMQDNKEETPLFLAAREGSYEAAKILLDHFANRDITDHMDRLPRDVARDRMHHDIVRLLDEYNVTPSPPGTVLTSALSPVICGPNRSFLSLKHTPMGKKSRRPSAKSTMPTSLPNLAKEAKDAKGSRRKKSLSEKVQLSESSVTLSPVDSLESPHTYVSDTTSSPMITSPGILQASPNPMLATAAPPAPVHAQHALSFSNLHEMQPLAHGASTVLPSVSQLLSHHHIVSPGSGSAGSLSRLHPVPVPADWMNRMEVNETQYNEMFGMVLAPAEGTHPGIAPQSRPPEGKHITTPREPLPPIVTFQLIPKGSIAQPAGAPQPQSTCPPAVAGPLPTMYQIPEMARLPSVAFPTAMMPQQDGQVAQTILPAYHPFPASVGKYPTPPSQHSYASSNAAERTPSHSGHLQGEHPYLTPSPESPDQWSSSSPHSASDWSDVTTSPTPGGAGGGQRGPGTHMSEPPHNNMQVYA

[6] = biological target: Pro-neuregulin-1, membrane-bound isoform (Homo sapiens) (UniProt Q02297); assay: small molecules binding neuregulin-1 protein – biochemical, small-molecule microarray, fluorescence 635/667, psychiatric disease protein project, primary screen (AID 1075); settings: NRG1 binding, 635 nm fluorescence, higher = more signal;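 also: score combines 667 nm spot fluorescence with signal to noise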
Sequence of Pro-neuregulin-1, membrane-bound isoform (Homo sapiens) (Q02297 whole entry, looked up, the tested form may be a part, canonical isoform): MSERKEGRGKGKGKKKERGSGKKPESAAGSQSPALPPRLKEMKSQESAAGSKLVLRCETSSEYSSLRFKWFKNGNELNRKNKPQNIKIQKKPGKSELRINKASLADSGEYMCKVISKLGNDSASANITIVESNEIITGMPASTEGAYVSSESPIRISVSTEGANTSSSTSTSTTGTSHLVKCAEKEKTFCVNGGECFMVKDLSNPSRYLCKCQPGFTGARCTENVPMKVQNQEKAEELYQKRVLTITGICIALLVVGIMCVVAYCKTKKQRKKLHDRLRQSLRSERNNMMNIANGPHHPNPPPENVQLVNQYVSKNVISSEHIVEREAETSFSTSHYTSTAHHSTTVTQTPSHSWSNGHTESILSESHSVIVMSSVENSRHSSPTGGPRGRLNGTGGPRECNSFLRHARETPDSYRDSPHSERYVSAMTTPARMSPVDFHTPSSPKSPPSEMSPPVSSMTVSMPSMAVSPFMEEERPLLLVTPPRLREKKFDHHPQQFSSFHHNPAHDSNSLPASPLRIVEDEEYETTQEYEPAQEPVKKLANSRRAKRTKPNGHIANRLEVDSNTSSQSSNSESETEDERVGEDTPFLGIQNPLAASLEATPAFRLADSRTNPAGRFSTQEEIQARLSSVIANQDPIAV

[7] = tested on: Neuregulin-1 EGF-like domain; assay: small molecules binding NRG1 EGF domain – biochemical, small-molecule microarray, 635 nm fluorescence, primary screen (AID 1081); settings: higher = more signal;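 also: binding of the protein to compounds printed on small-molecule microarray slides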
[8] = FRG1 expression reporter modulators in myotubes – cell-based, C2C12 myotubes, firefly/Renilla luciferase, luminescence, FRG1 inhibition for FSHD, primary screen (AID 1084); settings: FRG1 promoter luciferase, higher = more signal, called active from +8 up or from −8 down
[9] = small molecules captured by biotinylated probe aFST – biochemical, small-molecule microarray, fluorescence 635/667, stem cell growth factor project, primary screen (AID 1086); settings: higher = more signal;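 also: score merges 667 nm fluorescence with signal-to-noise of each printed compound spot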
[10] = binders of probe aHhip on microarray, primary screen, stem cell growth factor project, biochemical, small-molecule microarray, fluorescence 635/667 (AID 1087); settings: higher = more signal;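 also: score merges spot fluorescence at 667nm with spot signal to noise ratio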

| Structure (SMILES) | composite z-score [1] | composite z-score [2] | composite z-score [3] | composite z-score [4] | composite z-score [5] | composite z-score [6] | composite z-score [7] | z-score [8] | composite z-score [9] | composite z-score [10] |
| --- | --- | --- | --- | --- | --- | --- | --- | --- | --- | --- |
| COCCCNC(=O)[C@@]1(CCS(=O)(=O)c2ccccc2)N=C(c2ccc(OCCCO)cc2)O[C@H]1c1ccccc1N=[N+]=[N-] | 0.205 | 2.1 | 0.137 | 1.17 | 1.48 | 1.7 | 1.23 | 1.72 (inactive) | 1.63 | -0.0645 |
| CC(C)(C)OC(=O)CC[C@]1(C(N)=O)N=C(c2ccc(OCCCO)cc2)O[C@H]1c1ccccc1 | 1.05 | 1.16 | 0.0466 | 0.27 | 1.53 | 2.53 | 1.07 | -0.578 (inactive) | 0.994 | 0.294 |
| C=CC1c2cc(O)c(OC)cc2CCN1Cc1cccc(OC(F)(F)F)c1 (stereo not given) | 0.335 | -0.145 | -0.103 | -0.605 | -0.137 | 1.59 | 1.1 | 0.385 (inactive) | -0.108 | -0.268 |
| C[N+](C)(C)CCCC[C@@H]1NC(=O)[C@H]2C[C@@H](C(=O)NCCCCCCNC(=O)CS)[C@@H](c3ccc(O)cc3)N2C1=O | 0.312 | 2 | -0.131 | -0.457 | -1.36 | 1.7 | 1.41 | -0.395 (inactive) | -0.39 | -0.0994 |
| CN1C(=O)C2C=CC(C(O)c3c(F)cccc3Cl)N(NC(=O)OC(C)(C)C)C2C1=O (stereo not given) | 0.171 | 0.233 | 0.0111 | 1.11 | 1.23 | 1.49 | 1.3 | 0.636 (inactive) | 0.888 | 0.0623 |
| CN(C)CCCCNC(=O)[C@@H]1C[C@@H]2C(=O)N[C@@H](CCCCN)C(=O)N2[C@@H]1c1ccc(O)cc1 | 0.597 | 0.034 | -0.145 | -0.146 | 0.471 | 0.707 | 1.13 | -0.778 (inactive) | 0.214 | 0.151 |
| COc1cc2c(cc1O)C(c1cccs1)N(Cc1cccc(OC(F)(F)F)c1)CC2 (stereo not given) | 0.0011 | 0.61 | -0.114 | -0.0012 | 0.192 | 1.39 | 0.774 | -0.79 (inactive) | -0.146 | -0.164 |
| CCCC=C(CCC)[C@@H](NS(=O)(=O)c1ccc(Cl)cc1)c1ccc(C(=O)OC)cc1 | -0.172 | -0.114 | -0.0841 | 0.484 | 0.41 | -0.194 | 0.866 | 2.58 (inactive) | 0.0699 | -0.236 |
| CC(c1ccccc1)C(O)C1C=CC2C(=O)N(C)C(=O)C2N1NC(=O)OC(C)(C)C (stereo not given) | 0.301 | 0.518 | 0.225 | 0.626 | 1.21 | 1.91 | 1.17 | 1.89 (inactive) | 1.14 | -0.0645 |
| CC(C)[Si](C#CCCCC#N)(Oc1ccccc1Br)C(C)C | -0.517 | 0.14 | -0.182 | 0.151 | 0.266 | 0.151 | 0.204 | 0.382 (inactive) | 0.155 | 0.316 |
| CC(C)NC(=O)[C@@]1(Cc2ccccc2I)c2ccccc2C(=O)N(Cc2ccccc2Cl)[C@H]1c1ccc(CO)cc1 | 0.232 | 0.152 | 0.028 | 0.504 | 0.917 | 1.19 | 1.22 | -2.18 (inactive) | 0.237 | -0.0994 |
